# Measured values as given in ChEMBL document CHEMBL4513135, “CO-ADD screening of IQOG CSIS (Spain) compounds”.
# Entries with a potency or affinity are not part of this list.
# Columns and labels:
# Staphylococcus aureus = conditions: Concentration 32 ug.mL-1; ASSAY_TEST Inhibition of Bacterial Growth; detection method Absorption (OD600); MEDIA CAMHB; plate type 384well; NBS; CORNING #3640; time 18 hr
# Escherichia coli = conditions: Concentration 32 ug.mL-1; ASSAY_TEST Inhibition of Bacterial Growth; detection method Absorption (OD600); MEDIA CAMHB; plate type 384well; NBS; CORNING #3640; time 18 hr
SMILES,Inhibition (Staphylococcus aureus),Inhibition (Escherichia coli)
C#CCn1c(N)c(C#N)c2cc(O)ccc21,28.27%,-2.03%
CCOC(N)=CC#N,-2.54%,11.63%
N#Cc1c(-c2ccccc2)c2c(ccc3ccccc32)oc1=O,27.54%,15.75%
CN(C)c1nc(N)c(C#N)cc1C#N,20.41%,5.07%
O[C@H]1CC[C@H](NCc2ccccc2)CC1,21.55%,-7.34%
COc1ccccc1C1C(C#N)=C(N)Oc2[nH]nc(C)c21 (centres undefined),9.32%,14.43%
N#Cc1c(N)nc(Cl)c(C#N)c1-c1ccccc1,17.3%,12.56%
COc1ccc(C2C(C#N)=C(N)Oc3c2ccc2ccccc32)cc1 (centres undefined),21.39%,-6.99%
COc1ccc2cc(C3C4=C(CC(C)(C)CC4=O)Oc4nc5c(c(N)c43)CCCC5)c(Cl)nc2c1 (centres undefined),25.96%,20.91%
COc1nc(Cl)c(C#N)c(-c2ccccc2)c1C#N,35.41%,-14.05%
NC(=O)c1cc2cc(OCc3ccccc3)ccc2[nH]1,21.34%,-8.75%
N#Cc1cccnc1Cl,22.89%,-20.17%
CSC1=NC(=Cc2cn(C)c3ccccc23)C(=O)N1C,3.9%,-1.24%
N#CC1=C(Cl)Oc2ccc3ccccc3c2C1c1ccccc1 (centres undefined),24.96%,12.43%
O=C(Cc1cccc2ccccc12)N/N=C/c1c[nH]c2ccccc12,12.36%,15.45%
C=CCNc1[nH]c2ccc(O)cc2c1C#N,32.95%,-4.66%
Br.C#CCNCc1ccccc1,25.93%,20.8%
C#CCN(C)Cc1cc2cc(OCCCC3CCN(Cc4ccc(C#N)cc4)CC3)ccc2n1C,8.98%,-18.18%
N#Cc1cc(C#N)c(N2CCCCC2)nc1Cl,15.2%,9.21%
N#CC1=C(N)Oc2c(ccc3ccccc23)C1c1ccc(Cl)c(Cl)c1 (centres undefined),0.79%,0.95%
N#Cc1c(N)nc2c(c1-c1ccccc1)CN(Cc1ccccc1)CC2,12.81%,10.61%
CCOC(=O)C1=C(C)Nc2nc3c(c(N)c2C1c1ccc([N+](=O)[O-])cc1)CCCC3.Cl (centres undefined),34.25%,-22.43%

SMILES,Inhibition (Staphylococcus aureus),Inhibition (Escherichia coli)
COc1cc(C2C(C#N)=C(N)Oc3ccc4ccccc4c32)ccc1O (centres undefined),37.28%,-11.46%
N#CC1=C(Cl)Oc2c(ccc3ccccc23)C1c1cccc([N+](=O)[O-])c1 (centres undefined),9.83%,-16.88%
N#Cc1ccc(Br)cc1N,4.6%,16.76%
Cc1ccc(C(O)SNNc2ncnc3c2cnn3-c2ccccc2)cc1 (centres undefined),13.51%,11.76%
Cc1ccc(-c2c(C#N)c(N)nc3c2S(=O)(=O)OC3(C)C)cc1,9.98%,6.38%
O=C(Cc1c[nH]c2ccccc12)NN=C1CCCCCC1,10.21%,6.07%
Cc1ccc(CNNC(=O)c2cc3ccccc3n2C)cc1,-9.87%,-8.9%
CN(C)c1nc(Cl)c(C#N)c(-c2ccccc2)c1C#N,-17.89%,-6.44%
C=C1CN(Cc2ccccc2)c2c(C#N)c(-c3ccccc3)c(C#N)c(=N)n21,44.91%,-0.81%
N#Cc1cc(C#N)c(N2CCC(O)CC2)nc1N,5.78%,-26.11%
COc1ccc2c(ccn2C)c1,6.16%,8.07%
CC(C)(C)OC(=O)N[C@H]1CC[C@H](O)CC1,7.19%,-6.43%
N#Cc1c(Cl)nc(Sc2ccccc2)c(C#N)c1-c1ccccc1,3.48%,-17.27%
COc1nc2ccc(C)cc2cc1C=O,18.14%,18.17%
N#CC1(Br)C(=NBr)Oc2ccc3ccccc3c2C1c1ccccc1 (centres undefined),7.34%,1.03%
Cl.OCC1CCN(Cc2ccccc2)CC1,26.15%,15.91%
COC(=O)C1CCN(Cc2ccccc2)CC1,27.51%,11.49%
Cn1c(C(=O)O)cc2ccccc21,7.02%,5.49%
CCOC(=O)C1=C(C)Oc2nc3c(c(N)c2C1c1nccn1C)CCC3 (centres undefined),6.58%,-22.18%
COc1ccc(C=C2N=C(SC)N(C)C2=O)cc1,-4.46%,0.92%
Cn1ccnc1C1c2ccc3ccccc3c2Oc2nc3c(c(N)c21)CCCCC3 (centres undefined),17.85%,-12.42%
Nc1c2c(nc3c1C(c1ccccc1)c1ccc4ccccc4c1O3)CCCC2 (centres undefined),23.6%,-5.04%

SMILES,Inhibition (Staphylococcus aureus),Inhibition (Escherichia coli)
CNC(=O)c1c(Cl)c2cc(OCc3ccccc3)ccc2n1C,21.87%,-12.2%
C#CCNc1nc(NCC#C)c(C#N)cc1C#N,-5.55%,-10.16%
COC1(N)Oc2ccc3ccccc3c2C(c2ccccc2)C1(Br)C#N (centres undefined),16.73%,20.49%
O=C(N/N=C/c1ccc([N+](=O)[O-])cc1)c1cc2ccccc2[nH]1,11.24%,10.51%
CSC1=NC2(CC2c2ccccc2)C(=O)N1C (centres undefined),-3.53%,-1.26%
CCOC(=O)C1=C(C)Oc2nc3c(c(N)c2C1c1ccccc1OC)CCC3 (centres undefined),12.13%,5.78%
COc1ccc2c(c1)cc(CN(C)Cc1cn(Cc3ccccc3)nn1)n2C,6.23%,-32.11%
Cc1ccc(/C=N/NC(=O)c2c[nH]c3ccccc23)cc1,6.96%,7.51%
Br.C#CCNCC,25.79%,18.7%
CC(=NNC(N)=O)c1c[nH]c2ccccc12,2.54%,16.24%
CC#CCN.Cl,31.78%,20.2%
N#CC1(Br)C(=NBr)Oc2ccc3ccccc3c2C1c1ccc([N+](=O)[O-])cc1 (centres undefined),17.16%,-19.01%
O=Cc1c(-c2ccc(Br)cc2)nc2ccccn12,3.95%,9.28%
CCC(Cc1ccccc1)NNC(=O)c1cc2ccccc2[nH]1 (centres undefined),-3.17%,-1.51%
C#CCN(C)c1nc(Cl)c(C#N)c(-c2ccccc2)c1C#N,13.59%,-10.42%
CCOC(=O)C1=C(C)OC(N)=C(C#N)C1c1ccco1 (centres undefined),7.79%,-14.37%
CN(C)c1cccc(C(=O)c2cccc(N(C)C)c2)c1,23.31%,7.89%
Nc1c2c(nc3c1C(c1ccc(Cl)c(Cl)c1)c1ccc4ccccc4c1O3)CCCC2 (centres undefined),-15.84%,-11.77%
CCOC(=O)c1c(C)nc(NCC2CCN(Cc3ccccc3)CC2)c(C#N)c1-c1ccccc1,24.62%,-10.38%
CCOc1nc(N)c(C#N)cc1C#N.Cl,-3.52%,-30.21%
CC#CCN(Cc1ccccc1)c1nc(N)c(C#N)cc1C#N,14.89%,-4.77%
OCc1cc2ccccc2[nH]1,39.41%,-0.49%

SMILES,Inhibition (Staphylococcus aureus),Inhibition (Escherichia coli)
O=C1SC(SCc2ccccc2)=NC1=Cc1ccc2c(c1)OCO2,0.74%,10.84%
Nc1n[nH]c2c1C(c1ccccc1)CC(=O)N2 (centres undefined),40.09%,-4.9%
O=C1NC(=S)N/C1=C\c1ccccc1,13.95%,8.87%
CC1=NC(=Cc2ccc([N+](=O)[O-])cc2)C(=O)O1,3.5%,-3.97%
Cl.ClCCCC1CCNCC1,28.57%,19.24%
Cl.Nc1c2c(nc3c1C(c1ccccc1)c1c(ccc4ccccc14)O3)CCCC2 (centres undefined),8.92%,12.69%
Cn1ccnc1C1c2ccc3cccnc3c2Oc2nc3c(c(N)c21)CCCCC3 (centres undefined),21.02%,-10.34%
CC#CCN(Cc1ccccc1)c1nc(N)c(C#N)c(-c2ccccc2)c1C#N,17.54%,-2.98%
COC(=O)C(=Cc1ccc([N+](=O)[O-])cc1)NC(=O)c1ccccc1,7.69%,6.65%
N#CC1=C(N)Oc2ccc3ccccc3c2C1c1ccc(O)cc1 (centres undefined),42.7%,-6.77%
Cl.Cl.Cn1c(CNc2ccccc2)cc2cc(OCCCC3CCN(Cc4ccccc4)CC3)ccc21,21.22%,-8.49%
C#CCNC(=O)c1cc2cc(OCCCC3CCN(Cc4ccccc4)CC3)ccc2[nH]1,18.56%,-12.4%
N#Cc1cc(C#N)c(Cl)nc1N,11.29%,7.53%
Cc1ccc(C(O)SNNc2ncnc3c2c(C)nn3-c2ccccc2)cc1 (centres undefined),5.38%,11.97%
CC(C(=O)O)c1c[nH]c2ccccc12 (centres undefined),5.61%,8.04%
C=CCNc1nc(N)c(C#N)cc1C#N,40.4%,-12.52%
Cc1ccc2nc(Cl)c(/C=N/N)cc2c1,28.8%,25.39%
CCOC(=O)C1=C(C)Oc2nc3c(c(N)c2C1c1nccn1C)CCCCC3 (centres undefined),10.64%,-6.7%
C#CCNc1nc(OC)c(C#N)c(-c2ccccc2)c1C#N,49.28%,-4%
Cc1n[nH]c2c1C(c1ccc([N+](=O)[O-])cc1)C(C#N)=C(N)O2 (centres undefined),4.71%,12.5%
CN1C/C(=C\Cl)n2c1c(C#N)c(-c1ccccc1)c(C#N)c2=O,14.24%,-33.76%
